Source: PubChem BioAssay

Assay: basal HepG2 mitochondrial membrane potential changes, profiling panel, cell-based, JC-1 fluorescence, 24 h, 100 nL compound (AID 1167); further: test concentration not given here
Conditions: higher = more signal

Row | Structure (SMILES) | z-score
1 | [N-]=[N+]=NCc1ccccc1[C@@H]1OC(c2ccc(OCCCO)cc2)=N[C@]1(CCS(=O)(=O)c1ccccc1)C(=O)O | -1.69
2 | CC1CC/C=C\[C@H]2OC34C=CCN(c5ccc(Cl)cc5)C(=O)[C@H]3N(C(C)CO)C(=O)[C@]4(C)C2C(=O)O1 (some centres not stated) | 0.807
3 | C=CC[C@]1(C(=O)N2CCCCC2)N=C(c2ccc(OCCCO)cc2)O[C@H]1c1ccccc1CN=[N+]=[N-] | 0.574
4 | COc1ccc([Si](C)(C)[C@H]2[C@H](CC(=O)N3CCC[C@H]3CO)O[C@@]3(C(=O)N(Cc4ccc(N5CCOC5=O)cc4)c4ccccc43)[C@@H]2C)cc1 | 2.41
5 | Cc1cc(C)c(C(O)C2C=CC3C(=O)N(c4ccccc4)C(=O)C3N2Nc2ccccc2F)c(C)c1 (configuration not stated) | -1.84
6 | CC[C@@H]1O[Si](C(C)C)(C(C)C)c2c1cc(-c1cc(C)c(OC)c(C)c1)nc2-c1ccc(Oc2ccccc2)cc1 | -0.557
7 | O[C@@H](Cc1ccccc1)[C@@H](/C=C/C1CC1)N(CC#Cc1ccccc1)Cc1ccccc1Br | -1.79
8 | COC(=O)C/C=C/C[C@]1(O)C(=O)N(C)c2ccccc21 | 1.25
9 | C=CC[C@@]1(C(=O)NCCCOC)N=C(c2ccc(OCCCO)cc2)O[C@@H]1c1ccccc1N=[N+]=[N-] | 1.62
10 | COC(=O)[C@@H]1N=C(c2ccc(OCCCO)cc2)O[C@@H]1C | 0.5
11 | CCCC=C(CCC)[C@@H](NC(=O)c1cccs1)c1ccc(C(=O)OC)cc1 | -0.115
12 | COc1cc(NN2C(C(O)c3cc(OC)c(OC)c(OC)c3)C=CC3C(=O)N(C)C(=O)C32)cc(OC)c1OC (configuration not stated) | -1.09
13 | COc1cc(OC)c(C(O)C2C=CC3C(=O)N(Cc4ccccc4)C(=O)C3N2n2cnnc2)cc1Br (configuration not stated) | -0.769
14 | C=CCC(OC(C)=O)[C@@H]1[C@@H](N(Cc2cc3ccccc3o2)C(=O)Cc2ccc(F)cc2)c2cc(OCCCO)ccc2N1C(=O)Cc1ccc2ccccc2c1 (some centres not stated) | 1.22
15 | COc1ccc(CCNC(=O)[C@@H]2c3ccccc3C(=O)N(C3CCCCC3)[C@H]2c2ccc(CO)cc2)cc1 | 1.83
16 | C[N+](C)(C)CCCC[C@@H]1NC(=O)[C@@H]2C[C@H](C(=O)NCCCCCCN)[C@H](c3cccc(OCCO)c3)N2C1=O | 0.746

Row | Structure (SMILES) | z-score
17 | O=C1C2C=CC(C(O)C3CC=CCC3)N(Nc3ccccc3)C2C(=O)N1c1ccccc1 (configuration not stated) | -2.47
18 | O=C1C2C=CC(C(O)c3ccco3)N(Nc3ccccc3F)C2C(=O)N1c1ccccc1 (configuration not stated) | -1.27
19 | COC(=O)c1c(CC[C@@H](CO)NC(=O)N2CCC[C@H]2Cn2cc(C3(O)CCCCC3)nn2)oc(C(C)=O)c1C(=O)OC | 0.223
20 | C=C(/C(=C/C[C@H](OC(=O)c1ccncc1)c1ccc(CO)o1)c1cnc2ccccc2c1)C(C)C | -0.211
21 | COCC(=C=CC[C@H](O)c1ccccc1OCCO)C[C@H](O)c1ccccn1 | 1.01
22 | CC(C)c1ccc(NN2C(C(O)c3ccc(F)cc3)C=CC3C(=O)N(c4ccccc4)C(=O)C32)cc1 (configuration not stated) | -1.18
23 | CO[C@H]1O[C@H](CO)[C@@H](OC(=O)Nc2ccc3c(c2)OCO3)[C@H](OC(=O)Nc2ccc3c(c2)OCO3)[C@@H]1OC(=O)Nc1ccc2c(c1)OCO2 | -1.14
24 | CCCNC(=O)[C@@H]1c2ccccc2C(=O)N(Cc2ccc(OC(F)(F)F)cc2)[C@H]1c1ccc(CO)cc1 | 3.22
25 | CCOC(=O)C[C@H]1[C@H](OC(=O)c2cc3ccccc3oc2=O)[C@@H](NC(=O)c2ccccc2)c2cc(OCCCO)ccc2N1C(=O)c1ccccc1 | 1.23
26 | CCCNC(=O)[C@@]1(C)c2ccccc2C(=O)N(c2ccc(C)cn2)[C@H]1c1ccc(CO)cc1 | 0.204
27 | CC(C)C(O)C1C=CC2C(=O)N(c3ccccc3)C(=O)C2N1Nc1ccccc1 (configuration not stated) | -1.6
28 | CCCCC(CC)C(O)C1C=CC2C(=O)N(c3ccccc3)C(=O)C2N1Nc1ccc(C#N)cc1 (configuration not stated) | -1.31
29 | COc1ccc(CCNC(=O)[C@@]2(Cc3ccccc3I)c3ccccc3C(=O)N(C3CCCCC3)[C@H]2c2ccc(CO)cc2)cc1 | 2.5
30 | [N-]=[N+]=Nc1ccccc1C[C@@]1(C(N)=O)N=C(c2ccc(OCCCO)cc2)O[C@@H]1c1ccccc1N=[N+]=[N-] | -1.11
31 | C=CCN1C(=O)[C@]2(CCS(=O)(=O)c3ccccc3)N=C(c3ccc(OCCCO)cc3)O[C@@H]2c2ccccc21 | 0.452
32 | NC(=O)NCC#Cc1ccc2c(c1)[C@]1(C(=O)N2)[C@H](c2ccccc2OCCO)N2[C@H](c3ccccc3)[C@H](c3ccccc3)OC(=O)[C@H]2[C@@H]1C(=O)O | -0.716
